Experimental data reported in PubChem BioAssay (NCATS).
Records with an inconclusive call do not appear. Activity calls are given as the source filed them. Unless noted, calls follow the shape of the dose curve; as a rule, active = well fitted curve in the direction sought with a large enough effect; inconclusive = small, poorly fitted or top-dose-only effect, or another doubt; inactive = no such curve, though single readings can be large; an effect the other way counts as inactive or inconclusive.

Tests used:
[1] = target: Cytochrome P450 1A2 (Homo sapiens) (UniProt P05177); experiment: p450-cyp1a2 (AID 410; calls by dose curve; also: potency is read from the fitted curve at half-maximal effect)
In short: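 O-Demethylation of luciferin 6' methyl ether by human CYP1A2 is monitored as luciferase luminescence. Substrate sits at Km (100uM); enzyme is 20nM. Values are scaled to 57 uM furafylline as maximal inhibition.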

[2] = Stat Signaling Pathway (AID 446; active = well fitted curve in either direction with a large enough effect, not every such curve was filed as active;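 also: ME-180 cervical cancer cells given 40 pM IL-6 alongside compound; SIE-controlled beta-lactamase reporter measured as 460/530 nm FRET emission ratio; % is scaled to controls: 0 for no effect and ±100 for the full control effect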)
In short: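 Normalization used AC90 stimulation (300 pM IL-6) and AC90 inhibition (125 nM pan-JAK inhibitor at 40 pM IL-6). The underlying signal is SIE-driven beta-lactamase in ME-180 cells after 5 h IL-6 exposure with compound.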

[3] = target: Glucocorticoid receptor (Homo sapiens) (UniProt P04150); experiment: GR-GFP Redistribution (AID 450;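 active = compounds whose dose series gives a full or clear partial fitted curve of increased nuclear translocation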; also: potency is read from the fitted curve at half-maximal effect); conditions: U2OS GR-GFP nuclear translocation, laser cytometry, 2 h
[4] = target: Glucocorticoid receptor (Homo sapiens) (UniProt P04150); experiment: GR-EFC Redistribution (AID 451; calls by dose curve; also: potency is read from the fitted curve at half-maximal effect); conditions: CHO-K1 GR-EFC translocation, beta-gal luminescence, 2 h
In short: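 Translocation of GR-ED fusion to nuclear EA restores b-gal, read by luminescence after 1 h room-temperature detection. Engineered CHO-K1 biosensor cells, 1,000/well, exposed 2 h at 37 C to titrations up to 46 uM final.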

[5] = target: Guanine nucleotide-binding protein G(i) subunit alpha-1 (Homo sapiens) (UniProt P63096); experiment: qHTS Assay for Inhibitors of RGS12 GoLoco Motif Activity (Green Fluorophore) (AID 879);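 also: 0% = labeled peptide with Gαi1 and full inhibition = labeled peptide alone without protein; negative values mean loss of peptide binding seen as reduced polarization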
In short: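 A drop in FITC polarization marked displacement of the FITC-tagged RGS12 GoLoco peptide (10 nM) from Gαi1 (50 nM). Compounds were incubated 10 min at room temperature in Tris pH 7.5 buffer containing 150 mM NaCl, 0.1 mM GDP and 0.05% NP40; unlabeled peptide titration served as control.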

[6] = target: Cytochrome P450 3A4 (Homo sapiens) (UniProt P08684); experiment: qHTS Assay for Activators of Cytochrome P450 3A4 (AID 885); also: nearly all actives have a fitted effect of over 65% in size
In short: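 Human CYP3A4 dealkylates Luciferin-PPXE to luciferin, which luciferase detection converts to light. Substrate was at its KM (25uM), buffer 200mM KPO4, reaction 60 min at RT.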

[7] = qHTS Assay for Identification of Small Molecule Antagonists for Thrombopoietin (TPO) Signaling Pathway (AID 918); conditions: TPO-dependent cell signaling reporter, antagonist mode; also: potency is read from the fitted curve at half-maximal effect; nearly all actives have a fitted effect of over 60% in size
In short: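 Inhibitors of TPO signaling are sought by stimulating IL-3-starved murine Ba/F3 cells (human TPO receptor, Glycoprotein IIb-driven luciferase) with TPO at its EC50 of 26 pM alongside compound. After 24 hrs at 37 C, reporter luminescence is measured.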

[8] = target: Pyruvate kinase (Leishmania mexicana) (UniProt Q27686); experiment: qHTS Validation Assay for Inhibitors of Leishmania Mexicana Pyruvate Kinase (AID 945);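 also: 0% = DMSO only neutral control wells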
In short: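 The enzyme is a highly purified E451W mutant of LmPYK used at 0.2 nM. It converts 0.5 mM PEP and 0.1 mM ADP over 1 h at room temperature; product ATP is quantified by luciferase luminescence relative to DMSO controls.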

[9] = target: Pyruvate kinase PKM (Homo sapiens) (UniProt P14618); experiment: qHTS Assay for Activators of Human Muscle Pyruvate Kinase (AID 954; active = well fitted curve in the direction sought with a large enough effect, not every such curve was filed as active;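 also: 0% = uninhibited enzyme and -100% = no enzyme or full thiadiazolimine inhibition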)
In short: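 Compound pinned into substrate mix (0.5 mM PEP, 0.1 mM ADP), then 0.1 nM PKM2 added; 1 h, RT. Stop/detection luciferase reagent added, luminescence read. Normalized to no-inhibition and no-enzyme or reference-inhibitor controls.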

[10] = target: Alpha-galactosidase A (Homo sapiens) (UniProt P06280); experiment: Counterscreen for Glucocerebrosidase Inhibitors: qHTS Assay for Human alpha-Galactosidase at pH 4.5 (AID 992); also: 0% is about no effect
In short: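 Steps: enzyme (2 nM final), then compound across 0.7 nM to 77 uM, then 80 uM fluorogenic galactopyranoside substrate; incubate 20 min at room temperature; quench at pH 10; measure fluorescence at 365/440 nm.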

[11] = target: alpha-glucosidase (Oryza sativa, rice) (UniProt Q653V4); experiment: Counterscreen for Glucocerebrosidase Inhibitors: qHTS Assay for Rice alpha-Glucosidase at pH 5.0 (AID 997);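 also: 0% = full activity with enzyme and -100% = basal without enzyme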
In short: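 Endpoint fluorogenic assay at pH 5.0: compounds (0.7 nM to 77 uM) titrated against 4 nM rice enzyme and 400 uM 4-MU-alpha-glucoside for 20 min at room temperature; NaOH/glycine stop, read ex 365/em 440 nm, Hill-fitted AC50.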

[12] = target: DNA repair nuclease/redox regulator APEX1 (Homo sapiens) (UniProt P27695); experiment: qHTS Validation Assay for Inhibitors of the Human Apurinic/apyrimidinic Endonuclease 1 (APE1) (AID 1705;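 also: TAMRA fluorescence gain over two minutes as APE1 cuts a quenched THF abasic duplex; % is scaled to controls: 0 for no effect and ±100 for the full control effect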)
In short: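 Read-out: TAMRA fluorescence (525 nm ex, 598 nm em) from cleavage of a quenched THF abasic-site duplex, 50 nM final; activity taken as intensity change between third and first of three reads 60 s apart.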

[13] = Counterscreen for APE1 Inhibitors: Fluorescent Dye Displacement Validation Assay (AID 1707);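 also: plate controls were ThO with dsDNA and no compound for no effect and ThO without dsDNA for full effect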
In short: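 Reaction mixture of 250 nM Thiazole Orange and 50 nM double-stranded abasic-site DNA was dispensed, compounds were pin-transferred, and fluorescence was read at endpoint (480 nm ex, 540 nm em). Reduced fluorescence indicated dye displacement by DNA binding.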

[14] = qHTS for differential inhibitors of proliferation of Plasmodium falciparum line 7G8 (AID 1815);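 also: potency is read from the fitted curve at half-maximal effect; parasite growth measured after three days of incubation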
[15] = qHTS for differential inhibitors of proliferation of Plasmodium falciparum line GB4 (AID 1816); conditions: Potency: Plasmodium falciparum GB4 proliferation inhibition;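 also: potency is read from the fitted curve at half-maximal effect; parasite growth measured after 72 h incubation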
[16] = qHTS for differential inhibitors of proliferation of Plasmodium falciparum line D10 (AID 1877);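 also: potency is read from the fitted curve at half-maximal effect; parasites grown with compound for 72 h before DNA staining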
[17] = qHTS for differential inhibitors of proliferation of Plasmodium falciparum line W2 (AID 1883); conditions: Potency: Plasmodium falciparum W2 proliferation inhibition;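 also: potency is read from the fitted curve at half-maximal effect; parasites grown with compound for 72 h before lysis and staining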
[18] = qHTS for differential inhibitors of proliferation of Plasmodium falciparum line HB3 (AID 1886); conditions: Potency: Plasmodium falciparum HB3 proliferation inhibition;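 also: potency is read from the fitted curve at half-maximal effect; parasites grown with compound for 72 h before SYBR Green readout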
[19] = target: ATP-dependent DNA helicase Q1 (Homo sapiens) (UniProt P46063); experiment: qHTS Validation Assay for Inhibitors of RecQ-Like Dna Helicase 1 (RECQ1) (AID 2353);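 also: plate controls were DMSO vehicle for no effect and enzyme-free control for full effect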
In short: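 RECQ1T1 50 nM; forked duplex (20 bp + 30-nt ss tails) 200 nM, ATP 2 mM final; pH 8.0, 2 mM MgCl2, 2.5 ug/ml poly(dI-dC); 15 min compound preincubation; discontinuous kinetic read over 2 h at RT.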

[20] = target: Transient receptor potential cation channel subfamily V member 1 (Homo sapiens) (UniProt Q8NER1); experiment: HTS Assay for Compounds that Act as Enhancers of the Vanilloid Receptor 1 (AID 488979); also: 0% is about no effect
In short: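 Calcium influx kinetics via Fluo-8 (480/520 nm) in TRPV1-expressing cells, 2000/well cultured overnight at 35.5C. Compound-alone read 3 min (agonist phase), followed by EC20 capsaicin challenge for 2 min (enhancer phase).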

[21] = target: Thyrotropin receptor (Homo sapiens) (UniProt P16473); experiment: qHTS Assay for Antagonists of the Thyroid Stimulating Hormone Receptor (AID 488980); also: 0% is about no effect
In short: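 TSHR-HEK293 cells; 70 uM RO 20-1724 PDE inhibitor; compound + EC80 TSH (4 nM final); anti-cAMP cryptate antibody/cAMP-d2 in lysis buffer, 30 min RT; HTRF 665/620 nm read.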

[22] = target: Thyrotropin-releasing hormone receptor (Homo sapiens) (UniProt P34981); experiment: qHTS for Small Molecule Agonists and Allosteric Enhancers of Human TRH Receptor: Validation Screen for Agonists (AID 493127;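 active = calcium activation more than 3 SD above the typical response in the agonist read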;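 also: intracellular calcium rise by fluo-8 fluorescence before TRH EC20 addition; 0% is about no effect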); conditions: TRH receptor agonist cell assay; at 2 µM; stronger effect = higher value
In short: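 Compounds are added by online pintool to dye-loaded TRHR cells while fluorescence is recorded every second. A rise in calcium signal during the agonist read marks activation; a later 10 nM TRH addition (EC20) serves the separate enhancer mode.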

[23] = target: Galactokinase (Homo sapiens) (UniProt P51570); experiment: qHTS Validation Assay for Inhibitors of Human Galactokinase (GALK) (AID 493189); also: 0% is about no effect
In short: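 Luminescence from leftover ATP (Kinase-Glo Plus, 10 min) served as read-out after a 1 h room-temperature reaction of 5 nM GALK, 100 uM galactose and 35 uM ATP at pH8.0.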

[24] = target: Voltage-gated inwardly rectifying potassium channel KCNH2 (Homo sapiens) (UniProt Q12809); experiment: qHTS Assay for Small Molecule Inhibitors of the Human hERG Channel Activity (AID 588834);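 also: potency is read from the fitted curve at half-maximal effect; lower thallium flux fluorescence means stronger hERG block; nearly all actives have a fitted effect of over 50% in size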
In short: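 Thallium-flux (FluxOR) read-out on FDSS: fluorescence read 10 s before and 2 min after stimulation buffer. hERG-BacMam-transduced U2OS cells, compound exposure about 10 min. AC50 by standard Hill equation.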

[25] = target: Catechol O-methyltransferase (Homo sapiens) (UniProt P21964); experiment: Confirmatory Screen for Target Class Profiling of Small Molecule Inhibitors of Methyltransferases (AID 1745852; calls by dose curve; also: potency is read from the fitted curve at half-maximal effect); conditions: MTase-Glo luminescence, SAH detection, recombinant enzyme; measured here: COMT max response; stronger effect = lower value
[26] = target: Guanidinoacetate N-methyltransferase (Homo sapiens) (UniProt Q14353); experiment: as above; conditions: activity change, negative = inhibition: at 57.3 µM (top of the series) unless noted
[27] = target: Nicotinamide N-methyltransferase (Homo sapiens) (UniProt P40261); experiment: as above; conditions: MTase-Glo luminescence, SAH detection, recombinant enzyme; measured here: NNMT max response; stronger effect = lower value
[28] = target: Phenylethanolamine N-methyltransferase (Homo sapiens) (UniProt P11086); experiment: as above; conditions: MTase-Glo luminescence, SAH detection, recombinant enzyme; measured here: PNMT max response; stronger effect = lower value
[29] = qHTS for differential inhibitors of proliferation of Plasmodium falciparum line 3D7 (AID 1876); also: potency is read from the fitted curve at half-maximal effect
[30] = qHTS for differential inhibitors of proliferation of Plasmodium falciparum line Dd2 (AID 1882); conditions: Potency: Plasmodium falciparum Dd2 proliferation inhibition;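 also: plate controls were DMSO vehicle for no effect and 0.29 µM artemisinin for full effect; nearly all actives have a fitted effect of over 65% in size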
In short: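 SYBR Green DNA fluorescence (ex 485, em 535 nm) after overnight lysis quantifies parasite growth; compound exposure lasted 72 h at 37 C on infected red cells at 2.5% hematocrit, 0.3% parasitemia (final). Artemisinin 0.29 uM and vehicle wells define normalization.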

[31] = qHTS Assay for Modulators of Human Peripheral Myelin Protein 22 (PMP22) Expression/Activity (AID 1967; active = well fitted curve in the direction sought with a large enough effect in the signal ratio; the % refers to the signal ratio;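 also: 0% = untreated cells and 100% end not stated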)
In short: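 Mouse MSC80 Schwann line, Pmp22 promoter–CBG68 reporter, EF-alpha–CBR internal control. 24h compound exposure, 37 °C/5% CO2, DMEM + 10% FBS. Readout: corrected green/red luminescence ratio, normalized to untreated cells; concentration-response curves fitted and classified.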

[32] = target: Ferritin light chain (Equus caballus) (UniProt P02791); experiment: qHTS Validation Assay for Identification of Novel General Anesthetics (AID 2323); also: % is scaled to controls: 0 for no effect and ±100 for the full control effect
In short: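 10 uM horse-spleen apoferritin + 1-AMA (50% saturated, PBS); cpd pin-transferred, 10 min RT. Ex 380/Em 535 nm endpoint. Activity normalized between free 1-AMA and 1-AMA/apoferritin; 4-parameter Hill fit of concentration-response.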

[33] = target: RecQ-like DNA helicase BLM (Homo sapiens) (UniProt P54132); experiment: qHTS Validation Assay for Inhibitors of Bloom's syndrome helicase (BLM) (AID 2364);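 also: plate controls were DMSO vehicle for no effect and enzyme-free control for full effect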
In short: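 Forked 20-bp duplex substrate (200 nM, TAMRA/BHQ-2) plus 2 mM ATP added after 15 min compound preincubation with 50 nM enzyme, pH 8.0, poly(dI-dC) 2.5 ug/ml. Strand separation followed by fluorescence (525/598 nm) over 2 h, normalized to enzyme-free and DMSO controls.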

[34] = Validation screen for small molecules that induce DNA re-replication in MCF 10A normal breast cells (AID 463097); also: 0% is about no effect; nearly all actives have a fitted effect of over 60% in size
In short: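 250 MCF 10A cells/well; compound pin-transferred; 48 hr, 37 C, 5% CO2; Hoechst 40 min; imaged 405/500-530 nm. Hits = more high-intensity nuclei.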

[35] = Validation screen for small molecules that induce DNA re-replication in SW480 colon adenocarcinoma cells (AID 504364); also: 0% is about no effect
In short: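 Image-based qHTS: compounds were incubated with SW480 cells for 48 hr, nuclei stained with Hoechst, and per-nucleus fluorescence intensity scanned to flag cells with excess DNA content.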

Chain of Catechol O-methyltransferase (Homo sapiens) (P21964 whole entry, looked up): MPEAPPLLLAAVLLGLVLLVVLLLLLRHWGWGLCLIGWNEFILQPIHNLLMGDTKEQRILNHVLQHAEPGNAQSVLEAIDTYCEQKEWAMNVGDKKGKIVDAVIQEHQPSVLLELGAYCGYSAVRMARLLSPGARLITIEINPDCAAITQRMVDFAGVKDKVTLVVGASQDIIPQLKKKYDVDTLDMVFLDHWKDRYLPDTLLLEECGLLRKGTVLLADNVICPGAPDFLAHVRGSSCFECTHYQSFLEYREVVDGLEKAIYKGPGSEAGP
Chain of ATP-dependent DNA helicase Q1 (Homo sapiens) (P46063 whole entry, looked up): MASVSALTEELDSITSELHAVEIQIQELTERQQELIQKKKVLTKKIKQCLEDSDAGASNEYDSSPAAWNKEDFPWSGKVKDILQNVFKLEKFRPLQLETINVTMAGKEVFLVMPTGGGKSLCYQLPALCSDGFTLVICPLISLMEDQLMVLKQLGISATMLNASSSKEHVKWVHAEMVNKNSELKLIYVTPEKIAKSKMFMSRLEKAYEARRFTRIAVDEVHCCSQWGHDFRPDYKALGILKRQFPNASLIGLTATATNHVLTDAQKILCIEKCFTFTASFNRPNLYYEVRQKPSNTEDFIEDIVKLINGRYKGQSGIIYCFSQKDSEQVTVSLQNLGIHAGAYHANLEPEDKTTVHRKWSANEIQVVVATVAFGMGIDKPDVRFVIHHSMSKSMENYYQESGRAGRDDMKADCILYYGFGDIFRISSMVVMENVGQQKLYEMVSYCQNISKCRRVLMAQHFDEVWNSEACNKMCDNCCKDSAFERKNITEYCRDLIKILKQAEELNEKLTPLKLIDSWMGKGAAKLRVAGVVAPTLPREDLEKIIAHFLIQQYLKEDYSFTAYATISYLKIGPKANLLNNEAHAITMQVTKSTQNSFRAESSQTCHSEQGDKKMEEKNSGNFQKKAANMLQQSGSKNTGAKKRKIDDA
Chain of DNA repair nuclease/redox regulator APEX1 (Homo sapiens) (P27695 whole entry, looked up): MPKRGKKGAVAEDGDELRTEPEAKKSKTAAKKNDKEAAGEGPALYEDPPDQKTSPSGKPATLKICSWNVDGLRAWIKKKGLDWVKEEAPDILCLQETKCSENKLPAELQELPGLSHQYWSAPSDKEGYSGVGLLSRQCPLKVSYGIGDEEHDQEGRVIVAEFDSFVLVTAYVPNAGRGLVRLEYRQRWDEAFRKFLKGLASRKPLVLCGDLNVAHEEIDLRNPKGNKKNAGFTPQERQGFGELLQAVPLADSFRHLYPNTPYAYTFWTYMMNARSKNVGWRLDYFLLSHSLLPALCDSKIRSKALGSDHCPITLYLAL
Chain of Galactokinase (Homo sapiens) (P51570 whole entry, looked up): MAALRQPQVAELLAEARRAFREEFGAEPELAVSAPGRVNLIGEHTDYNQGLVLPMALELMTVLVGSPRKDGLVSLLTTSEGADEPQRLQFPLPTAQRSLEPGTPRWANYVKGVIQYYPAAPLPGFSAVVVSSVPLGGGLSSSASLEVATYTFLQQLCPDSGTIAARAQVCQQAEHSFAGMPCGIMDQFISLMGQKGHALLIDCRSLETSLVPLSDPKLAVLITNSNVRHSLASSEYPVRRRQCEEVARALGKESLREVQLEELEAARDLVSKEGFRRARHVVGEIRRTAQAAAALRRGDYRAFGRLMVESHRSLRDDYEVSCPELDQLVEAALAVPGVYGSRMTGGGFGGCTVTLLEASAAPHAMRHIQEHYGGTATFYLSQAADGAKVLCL
Chain of Thyrotropin receptor (Homo sapiens) (P16473 whole entry, looked up): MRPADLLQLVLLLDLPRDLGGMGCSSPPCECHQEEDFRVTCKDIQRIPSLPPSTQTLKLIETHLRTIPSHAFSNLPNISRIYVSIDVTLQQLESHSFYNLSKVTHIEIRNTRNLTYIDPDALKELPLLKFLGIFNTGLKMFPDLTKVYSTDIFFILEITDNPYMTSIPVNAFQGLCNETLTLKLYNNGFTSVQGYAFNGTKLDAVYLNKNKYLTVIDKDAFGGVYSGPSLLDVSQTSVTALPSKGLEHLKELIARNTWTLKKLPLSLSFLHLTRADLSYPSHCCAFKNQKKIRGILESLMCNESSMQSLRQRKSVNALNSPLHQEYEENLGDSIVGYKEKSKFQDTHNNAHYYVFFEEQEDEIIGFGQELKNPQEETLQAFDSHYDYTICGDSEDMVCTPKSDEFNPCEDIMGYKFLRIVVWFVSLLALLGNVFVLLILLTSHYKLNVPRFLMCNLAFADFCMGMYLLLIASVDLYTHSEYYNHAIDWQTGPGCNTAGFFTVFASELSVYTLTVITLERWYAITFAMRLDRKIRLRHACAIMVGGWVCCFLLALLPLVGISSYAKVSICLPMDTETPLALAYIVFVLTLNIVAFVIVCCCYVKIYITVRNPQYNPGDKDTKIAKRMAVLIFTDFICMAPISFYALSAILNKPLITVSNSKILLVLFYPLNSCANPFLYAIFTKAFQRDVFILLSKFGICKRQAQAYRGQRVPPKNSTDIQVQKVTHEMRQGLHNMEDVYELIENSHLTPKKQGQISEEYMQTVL
Chain of Glucocorticoid receptor (Homo sapiens) (P04150 whole entry, looked up, the tested form may be a part): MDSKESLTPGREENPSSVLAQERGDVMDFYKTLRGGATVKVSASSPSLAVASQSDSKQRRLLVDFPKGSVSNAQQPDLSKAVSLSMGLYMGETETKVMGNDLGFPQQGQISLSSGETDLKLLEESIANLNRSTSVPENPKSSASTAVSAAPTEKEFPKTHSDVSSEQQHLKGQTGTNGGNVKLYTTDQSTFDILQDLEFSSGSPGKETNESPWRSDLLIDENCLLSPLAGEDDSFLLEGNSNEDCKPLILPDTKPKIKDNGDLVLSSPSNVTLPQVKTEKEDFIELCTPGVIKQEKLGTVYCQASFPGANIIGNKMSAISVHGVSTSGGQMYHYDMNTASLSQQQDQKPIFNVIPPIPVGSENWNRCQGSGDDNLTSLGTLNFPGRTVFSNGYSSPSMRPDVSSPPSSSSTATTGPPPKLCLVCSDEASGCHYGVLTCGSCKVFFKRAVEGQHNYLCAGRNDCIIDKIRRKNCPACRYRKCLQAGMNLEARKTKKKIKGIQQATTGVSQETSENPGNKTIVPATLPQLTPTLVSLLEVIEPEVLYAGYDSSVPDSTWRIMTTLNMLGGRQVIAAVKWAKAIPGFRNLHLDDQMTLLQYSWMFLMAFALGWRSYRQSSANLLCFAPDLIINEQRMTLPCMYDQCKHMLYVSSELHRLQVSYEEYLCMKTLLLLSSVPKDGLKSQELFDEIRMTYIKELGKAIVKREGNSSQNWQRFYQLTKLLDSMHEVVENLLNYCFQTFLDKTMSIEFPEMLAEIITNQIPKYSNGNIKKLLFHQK
Chain of Phenylethanolamine N-methyltransferase (Homo sapiens) (P11086 whole entry, looked up): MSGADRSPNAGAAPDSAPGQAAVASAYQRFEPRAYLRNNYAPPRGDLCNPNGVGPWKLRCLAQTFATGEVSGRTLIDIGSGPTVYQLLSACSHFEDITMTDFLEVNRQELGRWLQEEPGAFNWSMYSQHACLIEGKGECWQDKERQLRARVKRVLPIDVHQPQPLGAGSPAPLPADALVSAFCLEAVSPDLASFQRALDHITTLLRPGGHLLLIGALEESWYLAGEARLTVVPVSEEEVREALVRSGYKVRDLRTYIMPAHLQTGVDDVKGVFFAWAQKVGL
Chain of Nicotinamide N-methyltransferase (Homo sapiens) (P40261 whole entry, looked up): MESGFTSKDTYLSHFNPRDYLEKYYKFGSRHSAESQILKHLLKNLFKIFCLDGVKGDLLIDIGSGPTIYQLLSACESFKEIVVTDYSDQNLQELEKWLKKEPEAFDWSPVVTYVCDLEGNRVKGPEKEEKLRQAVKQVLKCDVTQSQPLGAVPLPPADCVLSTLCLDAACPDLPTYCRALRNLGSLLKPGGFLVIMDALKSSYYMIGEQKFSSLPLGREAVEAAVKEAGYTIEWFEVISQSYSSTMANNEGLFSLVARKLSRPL
Chain of Alpha-galactosidase A (Homo sapiens) (P06280 whole entry, looked up): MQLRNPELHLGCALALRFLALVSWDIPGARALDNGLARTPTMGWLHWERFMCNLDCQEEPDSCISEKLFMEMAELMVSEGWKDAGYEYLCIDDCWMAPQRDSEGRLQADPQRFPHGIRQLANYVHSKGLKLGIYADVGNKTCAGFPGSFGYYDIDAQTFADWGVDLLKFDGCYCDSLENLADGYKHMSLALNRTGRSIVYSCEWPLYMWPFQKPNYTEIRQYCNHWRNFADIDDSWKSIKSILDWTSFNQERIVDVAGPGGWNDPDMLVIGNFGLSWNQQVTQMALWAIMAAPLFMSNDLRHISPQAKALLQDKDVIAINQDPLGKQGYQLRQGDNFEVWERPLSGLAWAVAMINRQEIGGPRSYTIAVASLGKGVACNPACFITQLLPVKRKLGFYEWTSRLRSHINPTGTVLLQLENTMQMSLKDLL
Chain of Ferritin light chain (Equus caballus) (P02791 2-175 limits assumed): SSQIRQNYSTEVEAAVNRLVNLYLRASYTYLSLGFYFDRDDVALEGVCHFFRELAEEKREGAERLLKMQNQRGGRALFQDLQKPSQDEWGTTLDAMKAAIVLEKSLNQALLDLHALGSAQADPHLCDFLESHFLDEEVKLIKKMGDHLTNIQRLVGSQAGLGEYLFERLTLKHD
Chain of Pyruvate kinase PKM (Homo sapiens) (P14618 whole entry, looked up): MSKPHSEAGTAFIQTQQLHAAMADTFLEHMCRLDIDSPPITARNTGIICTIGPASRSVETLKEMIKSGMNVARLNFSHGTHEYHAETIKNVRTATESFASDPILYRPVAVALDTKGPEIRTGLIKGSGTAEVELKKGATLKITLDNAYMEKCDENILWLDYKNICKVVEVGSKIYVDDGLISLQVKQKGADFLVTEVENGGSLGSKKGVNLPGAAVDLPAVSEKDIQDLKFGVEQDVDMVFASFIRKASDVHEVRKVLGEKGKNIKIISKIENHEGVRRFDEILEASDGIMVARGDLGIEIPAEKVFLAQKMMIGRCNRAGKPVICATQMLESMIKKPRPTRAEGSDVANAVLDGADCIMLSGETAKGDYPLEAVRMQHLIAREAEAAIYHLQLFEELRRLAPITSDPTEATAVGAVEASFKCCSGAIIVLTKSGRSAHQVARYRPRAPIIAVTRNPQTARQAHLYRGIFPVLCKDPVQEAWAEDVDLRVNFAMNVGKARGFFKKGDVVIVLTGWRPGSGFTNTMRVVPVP

N#Cc1c(-c2ccccc2)no[n+]1[O-]
active: Potency [1] 0.398 µM | Potency [7] 3.98 µM | Potency [14] 10 µM | Potency [15] 12.6 µM | Potency [16] 14.1 µM | Potency [17] 10 µM | Potency [18] 11.2 µM | Potency [24] 5.01 µM
inactive: outcome [2] | Potency [3] > 46 µM | Potency [4] > 46 µM | Potency [5] | outcome [6] | outcome [8] | outcome [9] | outcome [10] | outcome [11] | Potency [12] | outcome [13] | outcome [19] | outcome [20] | outcome [21] | activation [22] 0.688% | outcome [23]

Cn1c(=O)n(C)c2cc(S(=O)(=O)Nc3cc4c(cc3NCc3ccccc3)n(C)c(=O)n4C)ccc21
-35.1%: activity [27]
-26%: activity [25]
-25.2%: activity [28]
active: Potency [26] 21.5 µM

CC(=O)Nc1ccc2c(c1)C1C=CCC1C(c1ccccc1F)N2 (configuration not stated)
-27.7%: activity [28]
-12.1%: activity [27]
-18.4%: activity [25]
active: Potency [26] 42.9 µM

CN1CCN(CC/C=C2/c3ccccc3Sc3ccc(S(=O)(=O)N(C)C)cc32)CC1
inactive: Potency [12] | outcome [13] | Potency [30] | outcome [31] | outcome [32] | outcome [19] | Potency [33] | Potency [34] | outcome [21] | outcome [23] | Potency [35]
active: Potency [14] 7.08 µM | Potency [15] 11.2 µM | Potency [29] 10 µM | Potency [17] 5.01 µM
